{
  "source": "PubChem BioAssay AID1508600",
  "about": "(Functional Genomics Laboratory (NCATS/FGL), 2020)",
  "note": "Among all 53,000 sequences or so, about 3,700 (7%) were called active. The full list was thinned out, with actives kept by preference. Values without a mark were called inactive.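 The calls were made as follows: active = gene knockdowns whose robust z-score for IL-1 alpha signal is at least 2 or at most -2, so actives lie on both sides; inactive = the rest.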",
  "data": [
    {"test": "Components of the Cytosolic LPS Sensing Pathway: Gene Identification via Genome-wide siRNA Screen;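 also: robust z of the log signal after scaling to non-targeting control siRNA wells of the plate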", "details": "RAW264.7 macrophages, IL-1a HTRF, actives lie on both sides, screened at 100 nM (by protocol), cells primed 5 h with Pam3CSK4 first", "procedure,_shortened": "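IL-1a HTRF of supernatants after 24 hour LipidA transfection of Pam3CSK4-primed (5 hours) RAW264.7 cells, 48h post-siRNA transfection (100 nM). Scores: percent of plate negative-control median, then log-based robust z-score.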", "values": [
      {"sequence": "GGCAUCCUGAGAGAACUCATT against Insyn1", "z-score": "-2.27 (active)"},
      {"sequence": "GGACAAAAGCAAAGAAAAGTT against R3hdm2", "z-score": -0.822},
      {"sequence": "GGAUGAAAGUCCAACCACATT against Tulp2", "z-score": -0.17},
      {"sequence": "GGUGUGUGAAAUCACUCACTT against Oxnad1", "z-score": 0.303},
      {"sequence": "GGAUGCUCAUGGACCUUUGTT against Olfr1122", "z-score": 0.931},
      {"sequence": "GGAUCUUCCUGGAUGCCAATT against Hps1", "z-score": "-2.61 (active)"},
      {"sequence": "GGUCCCUUGAUGUCGAUUATT against Stt3b", "z-score": -1.15},
      {"sequence": "GUUUCUGGGUGAGCGCGAUTT against Fzd2", "z-score": "2.29 (active)"},
      {"sequence": "GGACCUGGAUCUAUCCUACTT against Lrfn1", "z-score": -0.969},
      {"sequence": "GGGAAUUUAUGCAUUAGCATT against Kif2a", "z-score": 0.111},
      {"sequence": "CGGUGGCAAAAUGAGAAGUTT against Cd79a", "z-score": -0.142},
      {"sequence": "GCGGGUUUAUUGUCUAGAATT against Mfn2", "z-score": 0.669},
      {"sequence": "GCCUAACCUGGUAUCCCAGTT against Zfp92", "z-score": -1.03},
      {"sequence": "GGUGAUUCAGAUAAAAGAGTT against Mbtps1", "z-score": 0.265},
      {"sequence": "GGGCAAACCUUCUAAACUATT against Ttpa", "z-score": 0.505},
      {"sequence": "CCCUGGUUGUUUGUAGAGUTT against Armt1", "z-score": "2.38 (active)"},
      {"sequence": "GCUGACCACUUCAAGGUUGTT against Lgals3", "z-score": 0.468},
      {"sequence": "CCGUGAUAACAACAUUUGUTT against Olfr750", "z-score": -0.833},
      {"sequence": "GGUCCAUGGGUAAGAGGAUTT against Vmn1r43", "z-score": 1.2},
      {"sequence": "CCAUGGCUUACGAGAGACATT against Mavs", "z-score": -0.884},
      {"sequence": "CCGGCAGACCUGUGACAUUTT against Rgs14", "z-score": 0.0166},
      {"sequence": "GGCAGAGCUAGAUCAAAUUTT against Retreg1", "z-score": "3.58 (active)"},
      {"sequence": "GGUUCUGACUUGAGAAAACTT against Clba1", "z-score": 1.41},
      {"sequence": "UGGCCACGACCCUGAACUUTT against Ghrhr", "z-score": 0.56},
      {"sequence": "GUUUCAGUGCAGCCAUUACTT against Olfr518", "z-score": -0.747},
      {"sequence": "GGUUCCUGGAUGGUUCCUATT against Vtcn1", "z-score": 1.45},
      {"sequence": "GGAGCUGAGGAAAAAGAUUTT against Uhrf1", "z-score": -0.993},
      {"sequence": "CCUAUGUAACACAAACAUUTT against Orc5", "z-score": 0.721},
      {"sequence": "GGAACAUCCAGUCUCUCACTT against Fbxo31", "z-score": 0.244},
      {"sequence": "GCCCUCCGAGAAAAACAUCTT against Gjb5", "z-score": "2.05 (active)"},
      {"sequence": "GCCAAGAGUUUGAUAUAUATT against Plekhg3", "z-score": 1.79},
      {"sequence": "GGAAUGCUGAAGUAAAAAATT against Olfr1259", "z-score": -0.808},
      {"sequence": "GGAGAUAAUCCUGAAUGGCTT against Hsd3b6", "z-score": -1.18},
      {"sequence": "GGUUCAACUCUCUUUUUGATT against Atp8b5", "z-score": 0.347},
      {"sequence": "GGGUUUGGUCUCAUAUAAATT against Samd7", "z-score": -0.618},
      {"sequence": "GGACCAAUUGGAUCCUUUUTT against Olfr1340", "z-score": -1.6},
      {"sequence": "GCUGAAGUUUACUAUAACATT against Marco", "z-score": 0.565},
      {"sequence": "GCACUGUUCUCAAAGUUAATT against Ddx3x", "z-score": -0.248},
      {"sequence": "GGAAAGACCUCUUGAUAGGTT against Tbkbp1", "z-score": 0.113},
      {"sequence": "GGAUUUCGGCUUUUUGAACTT against Bcas1", "z-score": 0.531},
      {"sequence": "GCUACAACCUUGAGAAACUTT against Duoxa2", "z-score": 0.706},
      {"sequence": "GGACAUAGAUCUACCUGAATT against Ctsb", "z-score": -1.48},
      {"sequence": "GGUCUGUGGAUUUAAACUUTT against Sestd1", "z-score": 0.931},
      {"sequence": "CCAUUGUAGUCAGUCAAAUTT against Pip", "z-score": -0.498},
      {"sequence": "GGUUCAUCCAACUUUCAAGTT against Stac3", "z-score": 0.587},
      {"sequence": "GCUAGGUGAUCAGAGAACUTT against Nsl1", "z-score": 0.222},
      {"sequence": "GGACGGAGCUGUAAUUGCATT against Arhgef12", "z-score": "2.16 (active)"},
      {"sequence": "CCCUGAAUAAGGCUGAUCUTT against Krt32", "z-score": -0.801},
      {"sequence": "GGCGAAUGGAAGAUAAUGCTT against Stxbp3", "z-score": -0.233},
      {"sequence": "GGGUUUUGAGAUGUAAUGATT against Marchf8", "z-score": 0.0734},
      {"sequence": "CCUGUAUGGAGUAAUGGAATT against Eif4ebp3", "z-score": 0.13},
      {"sequence": "GCGAAGAGUGAUUGAUCCATT against Myh1", "z-score": -0.773},
      {"sequence": "GCCUAGUUCUUUAUGCUAUTT against Golga4", "z-score": "4.37 (active)"},
      {"sequence": "GGAUAUACACAACAGGCACTT against Tceal9", "z-score": 0.422},
      {"sequence": "CCUGAAAAAAUUUAUCGCCTT against Pcgf3", "z-score": -0.363},
      {"sequence": "GGCUGUGAUCUCCUGGCUUTT against Rnft2", "z-score": -1.46},
      {"sequence": "GCUCCAGGCAUUGAGAAUGTT against Hcfc1r1", "z-score": 1.98},
      {"sequence": "CCGGAAAUUUCUGAUGGAGTT against Eif4ebp1", "z-score": "2.19 (active)"},
      {"sequence": "CCGUUUAUUUAUCAGCUGGTT against Spsb4", "z-score": -1.18},
      {"sequence": "GCAUUUCAAUCGCACGUUUTT against Gal3st2", "z-score": -0.893},
      {"sequence": "CCAGGAACCUAUUGAAUCUTT against Plpp7", "z-score": 1.15},
      {"sequence": "GGUCUGAGUUUUAAACAGUTT against Gmfb", "z-score": 1.13},
      {"sequence": "GGCAAUAUGUCGUAUGUAATT against Sfmbt2", "z-score": "-2.13 (active)"},
      {"sequence": "GCCACUAAAUCCUGUUUCCTT against Ydjc", "z-score": -0.0858},
      {"sequence": "GCAUACCGGAUAAACUGAATT against Apoc1", "z-score": -0.916},
      {"sequence": "CCGUGAUCCCUUUUCACCATT against 6030445D17Rik", "z-score": "-2.26 (active)"},
      {"sequence": "GGCAAGGAUGAUGUCUUCGTT against Upk1a", "z-score": -1.33},
      {"sequence": "CCAUAUAUGAUAGGAAACUTT against Pon2", "z-score": -0.288},
      {"sequence": "GGAAGAGAUUUCUAAACUUTT against Mcoln2", "z-score": -1.93},
      {"sequence": "GGCAUACUUGUACCGCUAUTT against Mmp9", "z-score": -0.35},
      {"sequence": "GCGGGAGUACUACGUCAAUTT against Reps2", "z-score": "-2.07 (active)"},
      {"sequence": "GCACGUAUGCUCUUUCUCATT against Pigw", "z-score": "-2.52 (active)"},
      {"sequence": "GACCCAGGCUCUGCUCUUUTT against Olfr1413", "z-score": 0.413},
      {"sequence": "GGUCACAUUUAAUGUCACATT against Itgam", "z-score": -0.789},
      {"sequence": "GCUGAGGAAAUGCGAAGUCTT against Tmem98", "z-score": 0.0406},
      {"sequence": "GCUCUAGGGUCGUAAUGUUTT against Ralb", "z-score": "-2.33 (active)"},
      {"sequence": "GGAGGAUGACAAAAUCUAUTT against Rnf113a2", "z-score": 1.25},
      {"sequence": "GGAGUUCUUCUUCAAUGAGTT against Kcnd3", "z-score": -1.3},
      {"sequence": "GCACGUACCUGAUAGUCCUTT against Daglb", "z-score": -0.976},
      {"sequence": "GCCAUACCUUCAACUGUCGTT against Ncoa2", "z-score": "-2.42 (active)"},
      {"sequence": "GGUCGUAAGACAGUUGUCCTT against 4932438H23Rik", "z-score": -0.715},
      {"sequence": "CGCACAGAGAAUAAGGGAATT against Tcta", "z-score": 0.843},
      {"sequence": "GGCUGCCUUCAUCUUUUCUTT against Fth1", "z-score": 0.873},
      {"sequence": "GCCAUUAAUCUCACAUGUATT against Crebrf", "z-score": 1.39},
      {"sequence": "CGACAGUGAAUGCGCUAAGTT against Slc7a9", "z-score": -0.218},
      {"sequence": "GCCACGAAGGUACUAUGUATT against Tbce", "z-score": 0.176},
      {"sequence": "GCCAAUAAUCCACAGGCAATT against Ryk", "z-score": -0.577},
      {"sequence": "GCCUGGUUUCUCCCUCAAATT against Pkmyt1", "z-score": -0.567},
      {"sequence": "GGCUUUUUCCACAUGUGCCTT against Olfr514", "z-score": "-2.29 (active)"},
      {"sequence": "GCAGAAAUGUCCAUCCAAATT against Sprr2k", "z-score": "2.36 (active)"},
      {"sequence": "GCGAUUCAGAGACCUAUGGTT against Aven", "z-score": "-2.22 (active)"},
      {"sequence": "AAUAAAAGUGUCCUCUGUGTT against Olfr242", "z-score": 0.202},
      {"sequence": "GGCAGAGCCUGGAUUUAUCTT against 2610524H06Rik", "z-score": -0.582},
      {"sequence": "CCUUAUGGAUUUAGCAUCATT against Lamb3", "z-score": 0.917},
      {"sequence": "GGAAGUAUCGAGAUUCAUGTT against Pitpnm3", "z-score": 0.0165},
      {"sequence": "GCAUAUGCUUUUACAACACTT against Zfp280c", "z-score": 0.252},
      {"sequence": "GGAGCUGUUUUCUGUGAAGTT against Mrps2", "z-score": 0.0283},
      {"sequence": "GCUCAUAAUUUUGACAGCUTT against Cyp51", "z-score": 0.168},
      {"sequence": "GGGUGAGAAAAUUCACGAGTT against Tubg2", "z-score": 0.536},
      {"sequence": "GGAAAUCGAGCAUGUCUUCTT against Stk32c", "z-score": "2.21 (active)"},
      {"sequence": "GGUGAAUGCAAGAUCACCUTT against Myl1", "z-score": 0.343},
      {"sequence": "GGAGCUCCUGUACGACUAUTT against Kmt5a", "z-score": -1.66},
      {"sequence": "GGAAAUUGUUGUUUCCCGUTT against Sf3b3", "z-score": -1.45},
      {"sequence": "GGAUCAAUGGUGUCUUUGUTT against Pdzk1", "z-score": "-2.2 (active)"},
      {"sequence": "GGGACUUAUGUACAACUUCTT against Idua", "z-score": 1.53},
      {"sequence": "GGAGGUAGGAGCCAUAAGATT against Pter", "z-score": -0.58},
      {"sequence": "CCAGAAAUUGACAAAAAGUTT against Etfa", "z-score": 0.492},
      {"sequence": "GGCACCAUAGAUGUUUGAGTT against Cyp4f16", "z-score": -1.34}
    ]}
  ]
}
